Screening data (PubChem BioAssay)
Hits are enriched below; roughly 15% of the tested compounds scored in any of these assays.
TDP1 cell CPT = qHTS for Inhibitors of human tyrosyl-DNA phosphodiesterase 1 (TDP1): qHTS in cells in presence of CPT | chicken DT40 Tdp1-/-;hTDP1 cells + 20 nM CPT, ATP luminescence, 48 h | Potency, µM (top dose mostly 46.2 µM), for inactives: at the top dose activity change, negative = growth inhibition, usual class: inhibitors | 420,000 compounds, 12% hits; note: nearly all actives have a fitted effect of over 55% in size
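Chicken DT40 Tdp1-/- cells complemented with human TDP1, 400 cells/well, exposed to compounds plus 20 nM camptothecin for at least 48 h at 37 C; viability read as ATP content by CellTiter-Glo luminescence.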
ELG1 repair inh = qHTS screen for small molecules that inhibit ELG1-dependent DNA repair in human embryonic kidney (HEK293T) cells expressing luciferase-tagged ELG1 | Potency, µM (titrated, usually from 46.1 µM), without a hit: top-dose activity change, negative = inhibition, hits mostly inhibitors | HEK293T ELG1-luciferase reporter, luminescence, 16 h; DNA damage induced by 5-fluorouridine | 330,000 compounds, 2.3% hits; note: nearly all actives have a fitted effect of over 55% in size
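Overnight (16 hr) co-exposure of 2,000 cells/well to 5-fluorouridine and compound at 37 °C preceded detection. Luciferase was quantified via ONE-Glo luminescence; loss of signal denotes inhibition.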
12-LOX inh = Primary qHTS assay for inhibitors of human arachidonate 12S-lipoxygenase (ALOX12): Round 2; Polyunsaturated fatty acid lipoxygenase ALOX12 (Homo sapiens), P18054; Potency, µM (titrated, usually from 108 µM), for inactives: at the top dose activity change, negative = inhibition, hits mostly inhibitors; 580,000 compounds, 1.1% hits; AID 1671190, 2021; purified 12hLO, xylenol orange hydroperoxide absorbance
Target sequence (P18054 whole entry, looked up): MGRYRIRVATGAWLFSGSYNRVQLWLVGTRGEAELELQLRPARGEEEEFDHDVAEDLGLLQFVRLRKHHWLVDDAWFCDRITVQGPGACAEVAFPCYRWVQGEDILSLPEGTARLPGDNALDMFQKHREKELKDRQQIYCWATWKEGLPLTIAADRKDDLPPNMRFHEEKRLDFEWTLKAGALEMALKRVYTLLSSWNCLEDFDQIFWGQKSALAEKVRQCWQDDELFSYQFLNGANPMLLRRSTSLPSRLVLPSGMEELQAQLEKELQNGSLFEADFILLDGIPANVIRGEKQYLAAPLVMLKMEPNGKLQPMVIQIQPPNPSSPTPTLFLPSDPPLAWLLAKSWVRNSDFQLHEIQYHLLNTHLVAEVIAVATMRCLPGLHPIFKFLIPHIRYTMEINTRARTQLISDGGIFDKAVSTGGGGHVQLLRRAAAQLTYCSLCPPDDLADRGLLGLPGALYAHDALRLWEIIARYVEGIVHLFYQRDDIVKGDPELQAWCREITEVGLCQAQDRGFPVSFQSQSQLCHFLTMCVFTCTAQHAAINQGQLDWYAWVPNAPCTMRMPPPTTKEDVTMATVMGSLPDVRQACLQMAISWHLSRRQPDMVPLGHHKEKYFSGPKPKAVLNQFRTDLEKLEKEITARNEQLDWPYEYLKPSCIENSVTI
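Purified human 12hLO at 150 nM in 25 mM Hepes, 0.01% Triton X-100, pH 7.0, preincubated 15 min at room temperature with compound. Reaction started with 40 uM arachidonic acid, 30 min at room temperature. Hydroperoxide measured by Fe-xylenol orange, 573/405 nm absorbance ratio.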
TDP1 cell noCPT = qHTS for Inhibitors of human tyrosyl-DNA phosphodiesterase 1 (TDP1): qHTS in cells in absence of CPT. DT40 Tdp1-/- hTDP1 cells, no CPT, ATP luminescence, 48 h. Potency, µM (titrated, usually from 46.2 µM), for inactives: at the highest dose activity change, negative = growth inhibition, usual class: inhibitors. 420,000 compounds, 15% hits. AID 686978, 2013; note: nearly all actives have a fitted effect of over 55% in size
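Cells were dispensed at 400 per well, compounds added by pin tool, plates incubated ≥48 hr at 37 °C, then CellTiter-Glo added for 30 min at room temperature before luminescence reading. Line: DT40 Tdp1-/- complemented with hTDP1; camptothecin omitted.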
RORg inh = qHTS for inhibitors of ROR gamma transcriptional activity. Drosophila S2 Gal4-RORgamma UAS-luciferase reporter, 20 h. Potency, µM (series often up to 53.6 µM), for inactives: top-dose activity change, negative = inhibition, actives largely listed as inhibitors. 310,000 compounds, 5.4% hits; note: nearly all actives have a fitted effect of over 60% in size
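Using a luciferase readout, inhibitors were identified by reduced reporter activity in Drosophila cells coexpressing a copper-inducible Gal4–ROR gamma fusion and UAS-driven Photinus luciferase, incubated 20 hr after 700 uM copper sulfate.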
Gal4-VP16 FLuc = VP16 counterscreen qHTS for inhibitors of ROR gamma transcriptional activity; 310,000 compounds, 3.5% hits; Drosophila S2 Gal4-VP16 UAS-luciferase, luminescence, 20 h; Potency, µM (series often up to 53.6 µM), for the others: at the top dose activity, negative = inhibition, most hits filed as inhibitors;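 note: Gal4-VP16 expression switched on by copper sulfate through the metallothionein promoter; nearly all actives have a fitted effect of over 50% in size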
* = called active by the depositor; ? = inconclusive; · = not tested or not shown; [ ] = remark or other dose. Calls come from the whole dose curve; as a rule, active = well fitted curve in the direction sought with a large enough effect; inconclusive = small, poorly fitted or top-dose-only effect, or another doubt; inactive = no such curve, though single readings can be large; an effect the other way counts as inactive or inconclusive. % is set by controls: 0 for no effect and ±100 for the full control effect; potency is the fitted concentration of half-maximal effect.

SMILES	TDP1 cell CPT	ELG1 repair inh	12-LOX inh	TDP1 cell noCPT	RORg inh	Gal4-VP16 FLuc
CCNc1nc(Cl)nc(NCCOc2ccc(C)cc2)n1	?	19%	-7%	-29%	-1%	-1%
CCCn1c(O)c(C=Nc2ccccc2)sc1=S	-5%	?	?	?	39%	21%
CCOc1ccc(C=O)c2ccccc12	·	·	3%	·	·	·
CCC(C)(C)C1CCc2c(sc(N)c2C#N)C1 (configuration not stated)	·	·	28µM*	·	·	·
CC(=O)C1=C(C)NC(SCC(N)=O)=C(C#N)C1c1cccnc1 (configuration not stated)	-1%	14%	-6%	9%	-6%	7%
CCCCNC(=O)C1CC(=O)N(c2n[nH]c3cccc(F)c23)C1 (configuration not stated)	·	·	51%	·	·	·
Cc1ccc(-c2nc(CSc3nncn4c3cc3occc34)c(C)o2)cc1	?	·	-22%	-30%	·	·
NS(=O)(=O)c1ccc(N/N=C/C=C/c2ccccc2)c([N+](=O)[O-])c1	·	·	16%	·	·	·
CCN(CC(=O)Nc1cc(C)nn1-c1nc(C)cc(C)n1)Cc1ccccc1	?	18µM*	12%	?	1.4µM*	6.3µM*
CCOCCCNC(=O)c1ccc(NC(=O)C23CC4CC(CC(C4)C2)C3)cc1	·	·	-15%	·	·	·
CSc1ccc(Cl)c(C(=O)OCC(=O)OC2CC(C)CCC2C(C)C)c1 (configuration not stated)	·	·	-1%	·	·	·
COc1ccc(NC(=O)c2cnc(SC)nc2C(F)(F)F)c(OC)c1	·	·	-2%	·	·	·
C=CC[C@H](CC(=O)N(CCO)Cc1ccccc1)C(=O)N[C@H](COC(=O)[C@H](CC=C)CC(=O)OC(C)(C)C)Cc1c[nH]c2ccccc12	?	21µM*	-2%	?	·	·
COC(=O)c1cnc2c(c1)n(CCCn1cnnn1)c(=O)n2C1CCCCC1	·	·	21%	·	·	·
CN(C)CCNC(=O)c1nc2nc(-c3ccccc3)c(Nc3ccc(F)cc3)cc2n1C	·	·	-18%[176 µM]	·	·	·
COc1cccc(NC(=O)CN(C)C(=O)/C=C/c2cn(Cc3ccccc3)nc2-c2cccnc2)c1	?	15µM*	-12%	?	·	·
O=C(COC(=O)C1(c2ccccc2F)CCCC1)NCc1cccs1	?	?	4%	23µM*	39%	5%
CC1(C)CC(=O)C2=C(C1)Nc1[nH]n(-c3ccccc3)c(=O)c1C2c1ccc2c(c1)OCO2 (configuration not stated)	7.3µM*	16%	?	5.2µM*	16%	4%
O=C(NC1CCCC1)C(c1cccs1)N(CC1CCCO1)C(=O)Cc1cccs1 (configuration not stated)	?	-5%	?	21µM*	13%	-5%
C=CCn1c(C2CCCCC2)n[nH]c1=S	-5%	7%	-27%	-26%	4µM*	?
CC1CCN(S(=O)(=O)c2csc(C(N)=O)c2)CC1	?	·	-7%	-5%	·	·
COCCn1ncc(N2CCCC(CC(=O)NCc3ccc(C)o3)C2)cc1=O (configuration not stated)	·	·	1%	·	·	·
CCO[C@H]1OC(C(=O)N2CCN(Cc3ccc4c(c3)OCO4)CC2)=C[C@@H](C2CCCCC2)[C@@H]1CCCO	15µM*	-12%	-1%	16µM*	?	-4%
C/C(=N/N=C(c1ccccc1)c1ccccc1)c1ccncc1	·	·	-1%	·	·	·
CC(=O)OC(COC1CC2CCC1(C)C2(C)C)C[N+]1(C)CCCCC1 (configuration not stated)	·	·	13µM*	·	·	·
SMILES	TDP1 cell CPT	ELG1 repair inh	12-LOX inh	TDP1 cell noCPT	RORg inh	Gal4-VP16 FLuc
CCCCOc1ccc(NC(=O)C(C)Sc2ncnc3nc[nH]c23)cc1 (configuration not stated)	·	·	-5%	·	·	·
CN1CCN(NC(=O)c2cccc(Cl)c2)CC1	·	·	-4%	·	·	·
CC(C)c1c(C(=O)N(C)Cc2cccc3ncccc23)cnn1-c1nccc(-c2ccco2)n1	-9%[9.04 µM]	·	-5%	15µM*	·	·
CCNC(=S)NNC(=O)Nc1ccccc1	-10%	7%	-20%	-5%	-35%	5%
O=[N+]([O-])c1ccccc1S(=O)(=O)NCc1cccnc1	8.9µM*	2%	-10%	21µM*	18%	-6%
O=C(COC(=O)c1ccc([N+](=O)[O-])o1)Nc1cccc(S(=O)(=O)N2CCOCC2)c1	-6%	?	-14%	-12%	?	7.1µM*
O=C(NC(C(=O)N1CCCCC1)C1CCN(C(=O)c2ccccc2F)CC1)c1ccccc1 (configuration not stated)	·	·	12%	·	·	·
O=C(Nc1ccc(O)cc1)c1cccc(Oc2ccc([N+](=O)[O-])cc2)c1	?	-4%	-46%	18µM*	-34%	-1%
CC(C)(C)c1ccc(C2CC2C(=O)N/N=C\c2cc3ccccc3nc2Cl)cc1 (configuration not stated)	?	-4%	-7%	16µM*	-4%	-5%
Cc1cc(/C=C(\C#N)C(N)=O)c(C)n1-c1ccc(N2CCOCC2)c([N+](=O)[O-])c1	23µM*	23µM*	-28%	23µM*	1%	-7%
Nc1nc(CN2CCN(C(=O)c3ccc(Cl)c(Cl)c3)CC2)nc2ccccc12	·	·	38%	·	·	·
CNc1ccc(-c2nc(-c3ccncc3)no2)cc1[N+](=O)[O-]	-14%	·	-17%	-6%	·	·
c1ccc2[nH]c(CSc3ncnc4c3oc3ccccc34)nc2c1	?	10%	21%	?	?	-15%
Cn1c(-c2ccccc2)cnc1NCc1cc2c(cc1[N+](=O)[O-])OCO2	-14%	15%	-17%	?	0%[10 µM]	-89%
CC(=O)/C(=C/c1ccc(N(C)C)cc1)C(=O)c1ccccc1	?	-16%	-17%	?	17%	-4%
C/C(=N\N=C(/N)SC1CC(=O)N(c2ccc(Cl)cc2)C1=O)c1cccs1 (configuration not stated)	-25%	2%	-1%	-18%	13µM*	?
Cc1ccc(-c2nc(-c3cc4cccc(OCc5cccc(F)c5)c4oc3=O)no2)cc1	15µM*	·	-23%	13µM*	·	·
O=C(N/N=C(\Cc1ncc[nH]1)c1ccccc1)c1cccnc1	4.6µM*	9.2µM*	4%	4.6µM*	-38%	-10%
